Results published in the supplement of paper PMC11417369.
Over roughly 25,000 sequences, “ln(normalized median fluorescence intensity)” has its median near 6.7; the highest 2% begin near 10. The entries come from a sample that favours the highest values as a whole.

tested on: PfHDP1 homeodomain (GST-tagged); test: gcPBM binding intensity (ln(normalized median fluorescence intensity)); higher = stronger DNA binding
How it was run: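 In this array assay, P. falciparum DNA-binding domains with a GST tag, expressed in E. coli, were applied for 1 h to primer-extended double-stranded 36-bp intergenic genomic probes and negative controls on an Agilent 4 × 180k array. Bound protein was visualised with Alexa488 anti-GST antibody at 488 nm. Binding intensity is the highest Masliner-normalised natural-log median intensity across replicate spots of either probe orientation.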

Row | Sequence | gcPBM binding intensity (ln)
1 | TAATATTTTAATTGTGTGCACATTAATATTATAAAA | 10.3
2 | CTTTGTAGTATATTAACACACAACTGTTTATAATAT [CACACA_site6038] | 6.53
3 | TATTTTATATGAGGCACACAAATTTTAATTGTTATT [CACACA_site725] | 5.99
4 | CATTTTATTTTCTTTGTGCACAAAAATATTTTTTCT | 10.8
5 | AATATAAATAAACACACACACATATATATATATATT [CACACA_site2906] | 6.78
6 | CAGTTTACTAATATTGCACACGAATATGAAAAAGAG [CACACA_site8941] | 9.89
7 | ATTTTAAATGTTATGCGTACATATTAATCCTACTTA [XGTACX_site1344] | 6.69
8 | CAAATATATATGTTCACACATATAATTATTGTGAAA [CACACA_site4190] | 6.4
9 | TTTTTCCCCCTTTTTTTGATTTTTATCTTAATTCTA [TGCATGCA_negctrl_site287] | 5.85
10 | GTTTATGTATTATTATGTACGTATCATAATATATAT [XGTACX_site2385] | 6.87
11 | AGTAGTCTGGAGAAAAGTACACAGTATCTGGTAACA [XGTACX_site2034] | 6
12 | GAAAATAAAATAAATGCATGTAAATTTAATGTAATG [TGCATGCA_site996] | 6.88
13 | AAAAAATATACATATACACACATATGTATATATAAT [CACACA_site8676] | 6.34
14 | TATATAAATGGACACACACACACCTTATAATTATTA [CACACA_site6093] | 6.85
15 | GAAATAATAAATTAAAAATCGTTTATAACATTTAAC [CACACA_negctrl_site425] | 6.21
16 | TATTAATATATAGTAGTGCAATAAAGATATACTGAA | 9.67
17 | TAAAAAAAAACATGTGCACACGTTTTATCTACATAA [CACACA_site2336] | 10.8
18 | TTTTTTATTTTATTTTTTTCTGCTTATCCACATTAG [XGTACX_negctrl_site108] | 6.48
19 | CATCAATGCTAATTATGTACTTACATAAATAACCCT [XGTACX_site968] | 6.52
20 | CATATATATCGTAATGCACACATGTAATTTCATAAT [CACACA_site811] | 10.7
21 | TTTTTTTTTTTTTTTGCACACACATTGAATTATTAT [CACACA_site198] | 9.13
22 | TTGTATTCATAACAACGTACATATTTTGTAACTAAA [XGTACX_site4029] | 6.26
23 | AATAAATGGAAAAGGTGTACACAAAAAAAAGGGAAA [XGTACX_site4956] | 7.54
24 | TATTAACAAAATTTTTAACACACAAAAAAAAAAAAA [CACACA_site8542] | 6.18

Row | Sequence | gcPBM binding intensity (ln)
25 | TTATAATCCATAATTGCACACAATATATTCATATTT [CACACA_site3916] | 10.1
26 | CATGAATATTTTAATGTGCACATTTATCATTATATG | 10.6
27 | ATTTAACAACTTCAAACACACAATATAGATTTATAT [CACACA_site7067] | 6.6
28 | AATTATAATTAATAGAGTACTGAATATATATATATA [XGTACX_site8683] | 8.9
29 | TACCAATGCATAACGGTGCAAAAAAATAAGGAATAA | 10.3
30 | ATTTTACATATTTGCACACATATATTTAAATACATA [CACACA_site4627] | 10.8
31 | ATACATATGGTGGATCGTACATATATATAATATGTA [XGTACX_site8631] | 6.5
32 | TATATATCTTTATGCACACACAAAGAAAATTTTCCT [CACACA_site7366] | 10.5
33 | TACAAATATATAAAATGTACATATATATACATATTA [XGTACX_site3029] | 6.13
34 | AAATTACTAATGTGCACACATACTAACGTTTAAATA [CACACA_site3572] | 11.3
35 | TATATATATATAAGATGTACCCTTTGAAATAATAAT [XGTACX_site7215] | 8.66
36 | AATTATATAAGCCACGCATGTGTGCATAAAAATACA [TGCATGCA_site114] | 10.9
37 | ATATTTAAAAATATAGTGCAATTATTCTAATGTGTT | 8.89
38 | AAAATATTTTAATGTTGTACATTAATATATTATATA [XGTACX_site2513] | 6.03
39 | TATATATATATATGTGCACACATAATAAAAAAAAAA [CACACA_site3830] | 10.1
40 | TCATATTATAAATAAATAAATAAATATATATATATA [CACACA_negctrl_site577] | 8.76
41 | CCACAAGTATATAGTAGTACAATTTTTTTCTCTTTA [XGTACX_site4403] | 6.12
42 | TTATTATAAATGTTTTGTACGTACATCCGAAAATAA [XGTACX_site2175] | 6.57
43 | ATACATATATAATTATGTACGTATATTTTATATAAC [XGTACX_site4292] | 6.14
44 | TACATACATACATACACACATACATATGTATATATA [CACACA_site2480] | 7.37
45 | AAAATTAACGAGTGCACACATATTTAGATAAAATAC [CACACA_site2936] | 11.3
46 | TATTTATTTAATTACACACGAACATATAACCATTTC [CACACA_site211] | 6.81
47 | CTAAATTGTTAATAGAGTACATTTGTATAATATAAG [XGTACX_site594] | 6.44
48 | AAAATATAGGTATGCACACACATATACTTCTGTGCA [CACACA_site1409] | 10

Row | Sequence | gcPBM binding intensity (ln)
49 | AAAATTTAATATAATGCACACATAAAAAAAAAAAAT [CACACA_site8425] | 10.4
50 | CCCATGCATTTTTGCACACACATATATATATAAATA [CACACA_site1430] | 10.8
51 | TCATAACAACTTTGTGTGCACATAAAACATGTATAT | 11
52 | TAAAATAAATTGTGCACACATATTTATAAATATGAA [CACACA_site2331] | 10.7
53 | ATAAATATTGGGTGCACACACATAATATATATATAT [CACACA_site2272] | 10.5
54 | ATATTTCATTAATGAACACACAAAGAGGTATATAAA [CACACA_site1519] | 6.86
55 | TTTTTTTTTTTCAATAGTACTTTCCATTTACATATA [XGTACX_site3889] | 6.32
56 | AAAAAAATAAGGTGCACACAAAAAAAAAAAAAAAAA [CACACA_site812] | 9.95
57 | TTTTTTAAAGTTTAAAGTACATATAAAAATATATAA [XGTACX_site5267] | 5.94
58 | TATAAAGATATAAATGCACACGTATTAAAAAAAAAA [CACACA_site8223] | 8.22
59 | GCTTATAAGATATGCACACACAACACTTACAAAAAA [CACACA_site817] | 9.27
60 | TAATGATAAATACATACACACAAAAAATGATATATA [CACACA_site7258] | 6.48
61 | TTATCATTTGGACACGCACACACACCGAAAAAGAAA [CACACA_site8008] | 7.13
62 | AATATAATAATATTTTGTACATATCCTATGTATGAG [XGTACX_site8601] | 6.5
63 | TTTTTTTTTTTTTTGTGTACATATAATGCACATTAT [XGTACX_site6505] | 10.1
64 | TATTCATGCATATACACACACATATATTTATATTTT [CACACA_site7786] | 7.08
65 | AAAAAATTATAAAAGTGTACATATATATATATATAT [XGTACX_site154] | 9.48
66 | AAGAAAAATATTCGTGTGCACAGAAGTATATGTGTG [GTGCAC_site9814] | 11
67 | ACAAAAAAAATAAGCACACATATATATATATATATA [CACACA_site816] | 9.27
68 | TTTATATATATTTATACACACAAACATAATACTACT [CACACA_site5161] | 6.86
69 | GTTAAAATTGGGGACGCATGTTCCTTTCCTTTTTTT [TGCATGCA_site1002] | 5.83
70 | TTAATTATTATATAAGTGCAATAATAAAAAGTTGTA [GTGCAC_site9552] | 9.36
71 | TATAAAAAAATAAAAGGAATATACTTGCAAAGGGTA [CACACA_negctrl_site1438] | 8.14
72 | ATTTTGTGCGCACACACATGCAAAAAGAAATATGAT [TGCATGCA_site261] | 10.5

Row | Sequence | gcPBM binding intensity (ln)
73 | TATAAATTTGTTGTTGCATGCAGTATACCAAAAAAA [TGCATGCA_site445] | 7.18
74 | ATATAGTTTCACATGTGTACATAAAAATACACTTGT [XGTACX_site3339] | 6.59
75 | ATGCTTTTATGCACACGTACAAAAATATTATATAAT [XGTACX_site5589] | 10.9
76 | ACATACAAGAATTAAACACACACAAAATATAAATTC [CACACA_site8985] | 6.8
77 | ATATATATATATATATGTACATATTATTAATAATAT [XGTACX_site6667] | 9.32
78 | CAGATAAGATTTTGTGGTACTATTTATTAAATTAGA [XGTACX_site2644] | 6.06
79 | AATAGATTTTTATGCGTGCACACATTTAACAAAAAA | 10.3
80 | ATTTATATGCACCATTGTACGTTTTATAAAGTTTGG [XGTACX_site3755] | 10.5
81 | CAACTAACATATATTCAACACACATATACCTTCAAC [CACACA_site8988] | 6.43
82 | ATATAAATATATTGCACACACAATTATTATTATTAT [CACACA_site7147] | 10.7
83 | TTATTGTAAATATATGCATGTGCAAAATGAAAAAAA [TGCATGCA_site399] | 10.5
84 | TTTTTATATATATGTATAAATATTTTTTCTATTTAT [XGTACX_negctrl_site606] | 6.46
85 | TTTTTTATTCTTTTTGCACACAGGAAATTTACAGAT [CACACA_site1090] | 10.6
86 | TATTATTGTCTTTCAAAAAAAAAAAAAAAAAAAAAA [CACACA_negctrl_site1242] | 6.11
87 | TAAAATAGAAATATATGTACATATATATATGTATAT [XGTACX_site4134] | 6.4
88 | TATTTAAATGGATGCACACATGCATTAAATAAAATA [CACACA_site3433] | 8.59
89 | TGATATTTAAATTTTGCACACGCATATGAAATTAGG [CACACA_site1034] | 10.1
90 | TATTTAAAAATATATACACACATTTTATATTATTAT [CACACA_site781] | 6.32
91 | TCGTACTTGTATTATGCACACATATAATTAAACATA [CACACA_site9089] | 10.5
92 | TATCTTACTTTTTGCACACACTAATATTATTGTTTA [CACACA_site4990] | 11.1
93 | TGTATGTATAATTGAGTGCACAGAAAAAAAAAAGAA | 10.6
94 | TTATAATATTAATGTGCACACAATTAAAATATTATA [CACACA_site2046] | 10.7
